What is called AC50 is the concentration giving half of the maximal activity seen.

The source of these data is PubChem BioAssay (EPA / NIEHS).

Activity calls are given as the source filed them. Rule for the calls: active = hit-call score of the fitted dose curve at least 0.9, where 1 is the maximum; inactive = score below 0.9.

For assay [1], the target named is Bile acid receptor (Homo sapiens) (UniProt Q96RI1). Nature of the assay: ATG_IR1_CIS: Attagene CIS-FACTORIAL HepG2 Assay for human Nuclear Receptor Subfamily 1 Group H Member 4 (NR1H4), IR1 submotif (AID 2282946). The following applies: IR1 reporter transcription, actives raise or lower the signal. In outline:
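Fluorescence of capillary-separated, HpaI-digested RT-PCR reporter products gave IR1-element mRNA induction in HepG2 cells 24 h after dosing. Endogenous transcription factors drove the cis-regulated reporters; activity was fitted bidirectionally against DMSO.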

Assay [2] can be described thus: ATG_GRE_CIS: Attagene CIS-FACTORIAL HepG2 Assay for human Glucocorticoid Response Elements (GRE) (AID 2282947). The following applies: HepG2 GRE cis-reporter, Attagene multiplex mRNA; actives raise or lower the signal. In outline:
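Read-out: fluorescent reporter-transcript fragments separated by capillary electrophoresis after RT-PCR. Transiently transfected HepG2 cells carrying cis-element-driven reporter units were dosed for 24 h; gain or loss of signal fitted against DMSO control.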

The nature of assay [3]: ATG_ISRE_CIS: Attagene CIS-FACTORIAL HepG2 Assay for human Interferon Regulatory Factor 1 (IRF1) binding to an Interferon-Stimulated Response Element (ISRE) (AID 2282948). The following applies: HepG2 ISRE cis-reporter (Attagene), mRNA transcription readout; actives raise or lower the signal. A digest of the protocol: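 Endogenous transcription factor activity read as reporter transcript abundance via RT-PCR and capillary electrophoresis. HepG2 cells transiently transfected, 24 h chemical exposure. Gain or loss fitted against DMSO baseline.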

Assay [4] is described as follows: ATG_M_32_CIS: Attagene CIS-FACTORIAL HepG2 Assay for M32 Transcription Factor (Internal Marker) (AID 2282949).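 Note: background control marker of the multiplexed CIS panel rather than a real target.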 The following applies: HepG2 Attagene cis-factorial M32 reporter, mRNA; actives raise or lower the signal. In outline:
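Using DMSO as baseline, bidirectional curve fits were applied to reporter mRNA signals. These came from transiently transfected HepG2 cells exposed for 24 h, with RNA analysed by RT-PCR, FAM primer extension, HpaI digestion and CE.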

The nature of assay [5]: ATG_M_06_CIS: Attagene CIS-FACTORIAL HepG2 Assay for M06 Transcription Factor (Internal Marker) (AID 2282950). The following applies: HepG2 Attagene CIS-FACTORIAL M06 internal marker reporter; actives raise or lower the signal. A digest of the protocol: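 One of many multiplexed endpoints: HepG2 reporter mRNA after 24 h dosing, detected by RT-PCR and capillary electrophoresis fluorescence; gain or loss of signal analysed against DMSO.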

For assay [6], the target named is Hypoxia-inducible factor 1-alpha (Homo sapiens) (UniProt Q16665). As to the kind of experiment: ATG_HIF1a_CIS: Attagene CIS-FACTORIAL HepG2 Assay for human Hypoxia Inducible Factor 1 (HIF1A) (AID 2282951). Conditions: HepG2 Attagene cis-factorial HIF1a reporter transcription; actives raise or lower the signal. A digest of the protocol: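 In this multiplexed cell assay, HepG2 cells bearing transfected cis reporters are dosed for 24 h and reporter mRNA is read by RT-PCR plus capillary electrophoresis; signal increases and decreases are both scored against DMSO.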
Hypoxia-inducible factor 1-alpha (Homo sapiens), sequence (Q16665 whole entry, looked up): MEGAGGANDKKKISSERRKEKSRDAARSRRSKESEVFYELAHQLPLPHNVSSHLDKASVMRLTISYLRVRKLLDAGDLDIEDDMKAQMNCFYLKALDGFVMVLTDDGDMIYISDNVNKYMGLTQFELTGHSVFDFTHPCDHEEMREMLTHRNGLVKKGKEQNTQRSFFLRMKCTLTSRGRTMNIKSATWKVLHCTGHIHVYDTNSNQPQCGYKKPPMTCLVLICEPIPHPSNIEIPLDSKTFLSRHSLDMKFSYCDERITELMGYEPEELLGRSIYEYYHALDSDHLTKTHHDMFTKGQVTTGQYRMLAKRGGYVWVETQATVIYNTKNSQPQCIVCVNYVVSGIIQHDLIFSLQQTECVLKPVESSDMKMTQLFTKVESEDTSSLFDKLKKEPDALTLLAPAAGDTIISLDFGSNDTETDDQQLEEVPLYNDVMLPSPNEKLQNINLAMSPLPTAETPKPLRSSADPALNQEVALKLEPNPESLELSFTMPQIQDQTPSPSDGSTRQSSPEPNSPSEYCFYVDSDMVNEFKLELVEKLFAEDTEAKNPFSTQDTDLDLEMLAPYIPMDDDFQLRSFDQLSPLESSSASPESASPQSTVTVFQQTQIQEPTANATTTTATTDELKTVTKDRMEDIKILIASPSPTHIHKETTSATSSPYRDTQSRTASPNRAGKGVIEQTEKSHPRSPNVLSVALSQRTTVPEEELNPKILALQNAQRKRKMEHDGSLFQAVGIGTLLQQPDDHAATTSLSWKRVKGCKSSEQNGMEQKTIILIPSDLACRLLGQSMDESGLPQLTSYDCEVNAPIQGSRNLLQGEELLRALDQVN

Assay [7] deals with Hepatocyte nuclear factor 6 (Homo sapiens) (UniProt Q9UBC0). As to the kind of experiment: ATG_HNF6_CIS: Attagene CIS-FACTORIAL HepG2 Assay for human Hepatocyte Nuclear Factor 6 (HNF6) (AID 2282952). Conditions: HepG2 Attagene cis-factorial HNF6 reporter transcription; actives raise or lower the signal. In outline: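 Activity values derive from bidirectional fitting against DMSO of reporter mRNA levels, measured by capillary electrophoresis of labelled RT-PCR products from HepG2 cells exposed 24 h.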
Hepatocyte nuclear factor 6 (Homo sapiens), sequence (Q9UBC0 whole entry, looked up): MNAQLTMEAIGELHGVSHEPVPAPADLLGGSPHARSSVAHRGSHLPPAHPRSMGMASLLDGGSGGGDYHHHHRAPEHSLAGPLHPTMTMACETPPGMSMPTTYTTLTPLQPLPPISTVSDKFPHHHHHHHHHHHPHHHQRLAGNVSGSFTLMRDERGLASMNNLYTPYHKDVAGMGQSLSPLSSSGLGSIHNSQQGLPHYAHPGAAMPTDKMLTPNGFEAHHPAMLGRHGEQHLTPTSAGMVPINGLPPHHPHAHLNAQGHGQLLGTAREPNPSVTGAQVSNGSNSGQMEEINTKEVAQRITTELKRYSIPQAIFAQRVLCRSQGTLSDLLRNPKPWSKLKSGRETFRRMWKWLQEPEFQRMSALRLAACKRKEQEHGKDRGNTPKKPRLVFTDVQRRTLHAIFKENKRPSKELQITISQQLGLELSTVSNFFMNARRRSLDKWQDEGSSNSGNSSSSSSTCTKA

The target of assay [8] is Heat shock factor protein 1 (Homo sapiens) (UniProt Q00613). As to the kind of experiment: ATG_HSE_CIS: Attagene CIS-FACTORIAL HepG2 Assay for human Heat Shock Transcription Factor 1 (HSE) (AID 2282953). Conditions: HepG2 HSE cis-reporter, Attagene RNA transcription; actives raise or lower the signal. A digest of the protocol:
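Using HepG2 with transfected cis-driven reporter constructs, compound effects on endogenous factor activity are scored as reporter mRNA change at 24 h. Detection: RT-PCR, HpaI digestion, capillary electrophoresis; bidirectional fitting to DMSO.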

Assay [9] is described as follows: ATG_MRE_CIS: Attagene CIS-FACTORIAL HepG2 Assay for human Metal Responsive Element (MRE) (AID 2282954). The following applies: HepG2 MRE cis-reporter transcription, Attagene multiplex; actives raise or lower the signal. In outline:
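RT-PCR/capillary electrophoresis readout of reporter mRNA, 24 h post-dosing, in HepG2 cells transfected with multiplexed cis-regulated reporter constructs. Gain or loss of signal fitted bidirectionally against DMSO baseline.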

Assay [10] is described as follows: ATG_PBREM_CIS: Attagene CIS-FACTORIAL HepG2 Assay for human Phenobarbital-responsive Enhancer Module (PBREM) (AID 2282955). Conditions: HepG2 PBREM cis-reporter, Attagene multiplexed transcription; actives raise or lower the signal. A digest of the protocol: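 After a 24 h incubation with test chemical, transfected HepG2 cells yield total RNA; reporter-specific RT-PCR products are fluorescently labelled, HpaI-digested and resolved by capillary electrophoresis against ROX size standards.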

Assay [11] has as its target Paired box protein Pax-6 (Homo sapiens) (UniProt P26367). Nature of the assay: ATG_Pax6_CIS: Attagene CIS-FACTORIAL HepG2 Assay for human Paired Box 6 (PAX6) (AID 2282956). The following applies: HepG2 CIS-FACTORIAL PAX6 reporter transcription, RNA readout; actives raise or lower the signal. In outline:
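Read-out is reporter transcript level, measured by RT-PCR with fluorescent primer extension and capillary electrophoresis after 24 h dosing of transfected HepG2 cells. Activity in either direction fitted relative to DMSO control.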

Assay [12] can be described thus: ATG_PXRE_CIS: Attagene CIS-FACTORIAL HepG2 Assay for human Pregnane X Receptor Element (PXRE) (AID 2282957). The following applies: HepG2 Attagene CIS-FACTORIAL PXRE reporter, mRNA; actives raise or lower the signal. In outline: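 Fluorescent capillary electrophoresis of amplified reporter cDNA gave the signal, collected 24 h after dosing HepG2 cells that held transfected cis-element reporter constructs.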

The nature of assay [13]: ATG_PPRE_CIS: Attagene CIS-FACTORIAL HepG2 Assay for human Peroxisome Proliferator-activated Response Element (PPRE) (AID 2282958). Conditions: HepG2 PPRE cis-element reporter, Attagene transcription factor profiling; actives raise or lower the signal. A digest of the protocol: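 Multiplexed reporter transcription units under cis-regulatory promoters were transfected into HepG2 cells to capture endogenous factor activity. A 24 h incubation preceded RNA isolation and fluorescent RT-PCR fragment analysis.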

A short description of assay [14]: ATG_Sox_CIS: Attagene CIS-FACTORIAL HepG2 Assay for human SRY-box transcription factor (SOX) (AID 2282960). The following applies: HepG2 Attagene cis-factorial SOX reporter, mRNA; actives raise or lower the signal. A digest of the protocol: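 After 24 h of chemical treatment, transfected HepG2 reporter cells are lysed for total RNA. Transcript levels come from RT-PCR with labelled primer extension and capillary electrophoresis, analysed bidirectionally versus DMSO.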

Assay [15] in a line: ATG_SREBP_CIS: Attagene CIS-FACTORIAL HepG2 Assay for human Sterol Regulatory Element Binding (SREBP) (AID 2282962). Conditions: HepG2 Attagene cis-factorial SREBP reporter, mRNA; actives raise or lower the signal. In outline: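 Endogenous SREBP activity read as cis-element-driven reporter transcript in transiently transfected HepG2, 24 h post-dosing; quantified via RT-PCR plus capillary electrophoresis of fluorescent fragments. Gain or loss of signal fitted relative to DMSO baseline.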

For assay [16], the target named is Signal transducer and activator of transcription 3 (Homo sapiens) (UniProt P40763). As to the kind of experiment: ATG_STAT3_CIS: Attagene CIS-FACTORIAL HepG2 Assay for human Signal Transducer and Activator of Transcription 3 (STAT3) (AID 2282963). Conditions: HepG2, Attagene cis-factorial STAT3 reporter transcription; actives raise or lower the signal. A digest of the protocol: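 Readout: fluorescent reporter mRNA fragments resolved by capillary electrophoresis. Setup: HepG2 transfected with MRTUs reporting endogenous transcription-factor activity, dosed 24 h. Gain or loss of signal fitted bidirectionally against DMSO control.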
Signal transducer and activator of transcription 3 (Homo sapiens), sequence (P40763 whole entry, looked up, the tested form may be a part): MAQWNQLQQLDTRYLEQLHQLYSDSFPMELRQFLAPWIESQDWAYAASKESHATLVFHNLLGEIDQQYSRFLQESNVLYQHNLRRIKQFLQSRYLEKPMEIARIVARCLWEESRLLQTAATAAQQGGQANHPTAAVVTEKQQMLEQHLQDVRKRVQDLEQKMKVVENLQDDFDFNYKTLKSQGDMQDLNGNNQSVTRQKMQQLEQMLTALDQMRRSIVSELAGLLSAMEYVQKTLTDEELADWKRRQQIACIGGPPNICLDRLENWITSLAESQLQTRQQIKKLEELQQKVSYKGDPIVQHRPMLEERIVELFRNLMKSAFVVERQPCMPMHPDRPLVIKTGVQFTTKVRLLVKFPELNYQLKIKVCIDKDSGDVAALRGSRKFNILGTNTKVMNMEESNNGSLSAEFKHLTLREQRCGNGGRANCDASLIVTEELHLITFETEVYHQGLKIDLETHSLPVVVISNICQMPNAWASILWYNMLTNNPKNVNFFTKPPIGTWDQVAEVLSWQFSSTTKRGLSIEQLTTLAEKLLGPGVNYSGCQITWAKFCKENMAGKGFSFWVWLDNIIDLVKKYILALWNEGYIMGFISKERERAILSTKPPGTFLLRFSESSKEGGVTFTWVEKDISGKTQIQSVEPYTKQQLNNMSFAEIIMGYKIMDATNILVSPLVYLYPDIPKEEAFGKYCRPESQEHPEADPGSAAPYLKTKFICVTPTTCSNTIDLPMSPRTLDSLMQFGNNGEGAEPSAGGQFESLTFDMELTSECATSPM

A short description of assay [17]: ATG_TA_CIS: Attagene CIS-FACTORIAL HepG2 Assay for human TA Basal Promoter (AID 2282964). Conditions: HepG2 Attagene CIS-factorial TA basal promoter reporter; actives raise or lower the signal. A digest of the protocol: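 Transient MRTU transfection of HepG2 preceded 24 h compound exposure. Reporter mRNA levels were then read by RT-PCR with capillary electrophoresis, and this background-control endpoint was fitted bidirectionally to DMSO.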

Assay [18] in a line: ATG_TCF_b_cat_CIS: Attagene CIS-FACTORIAL HepG2 Assay for human T-Cell-Factor with beta-catenin (TCF/b-cat) (AID 2282965). The following applies: HepG2 TCF/beta-catenin cis-reporter transcription, actives raise or lower the signal. In outline:
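Cells of the HepG2 line carry transiently transfected reporter units whose promoters respond to endogenous factors. Twenty-four hours post-dosing, reporter mRNA induction is measured by fluorescent RT-PCR and capillary electrophoresis, with DMSO as baseline.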

Assay [19] in a line: ATG_RORE_CIS: Attagene CIS-FACTORIAL HepG2 Assay for human RAR-related Orphan Receptor Element (RORE) (AID 2282959). The following applies: HepG2 Attagene cis-factorial RORE reporter, mRNA; actives raise or lower the signal. In outline: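 Fluorescence intensity of reporter-specific cDNA fragments, separated by capillary electrophoresis, gives the signal. Source: HepG2 liver cells transiently transfected with cis-element reporters and exposed 24 h; DMSO-normalized bidirectional fit.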

For assay [20], the target named is Transcription factor Sp1 (Homo sapiens) (UniProt P08047). As to the kind of experiment: ATG_Sp1_CIS: Attagene CIS-FACTORIAL HepG2 Assay for human Specificity Protein 1 (Sp1) (AID 2282961). The following applies: HepG2 Sp1 cis-reporter transcription, actives raise or lower the signal. A digest of the protocol: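 Sp1-driven reporter mRNA, read as capillary electrophoresis fluorescence after RT-PCR, in transiently transfected HepG2 cells dosed for 24 h; signal change in either direction relative to DMSO.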
Transcription factor Sp1 (Homo sapiens), sequence (P08047 whole entry, looked up): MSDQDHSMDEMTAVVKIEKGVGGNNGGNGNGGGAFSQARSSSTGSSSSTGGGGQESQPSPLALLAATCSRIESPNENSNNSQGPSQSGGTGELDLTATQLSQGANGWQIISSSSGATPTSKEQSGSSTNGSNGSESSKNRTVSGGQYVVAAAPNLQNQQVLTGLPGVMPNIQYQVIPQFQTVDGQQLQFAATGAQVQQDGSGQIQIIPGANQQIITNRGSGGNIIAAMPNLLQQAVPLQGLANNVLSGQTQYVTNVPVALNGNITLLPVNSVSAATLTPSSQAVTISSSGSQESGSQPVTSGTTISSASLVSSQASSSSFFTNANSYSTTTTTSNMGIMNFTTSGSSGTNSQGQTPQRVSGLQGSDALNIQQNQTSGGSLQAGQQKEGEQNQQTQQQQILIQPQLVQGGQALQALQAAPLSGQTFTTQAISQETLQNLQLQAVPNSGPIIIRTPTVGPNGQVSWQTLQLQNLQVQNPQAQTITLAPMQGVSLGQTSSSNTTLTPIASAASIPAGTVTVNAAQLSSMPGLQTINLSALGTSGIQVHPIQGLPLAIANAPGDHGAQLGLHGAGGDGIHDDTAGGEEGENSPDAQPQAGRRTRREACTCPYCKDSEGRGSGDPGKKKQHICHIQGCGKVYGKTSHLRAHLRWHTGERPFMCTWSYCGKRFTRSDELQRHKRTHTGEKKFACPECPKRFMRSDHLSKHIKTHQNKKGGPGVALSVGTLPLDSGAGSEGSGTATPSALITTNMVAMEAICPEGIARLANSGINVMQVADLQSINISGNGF

Heat shock factor protein 1 (Homo sapiens), sequence (Q00613 whole entry, looked up): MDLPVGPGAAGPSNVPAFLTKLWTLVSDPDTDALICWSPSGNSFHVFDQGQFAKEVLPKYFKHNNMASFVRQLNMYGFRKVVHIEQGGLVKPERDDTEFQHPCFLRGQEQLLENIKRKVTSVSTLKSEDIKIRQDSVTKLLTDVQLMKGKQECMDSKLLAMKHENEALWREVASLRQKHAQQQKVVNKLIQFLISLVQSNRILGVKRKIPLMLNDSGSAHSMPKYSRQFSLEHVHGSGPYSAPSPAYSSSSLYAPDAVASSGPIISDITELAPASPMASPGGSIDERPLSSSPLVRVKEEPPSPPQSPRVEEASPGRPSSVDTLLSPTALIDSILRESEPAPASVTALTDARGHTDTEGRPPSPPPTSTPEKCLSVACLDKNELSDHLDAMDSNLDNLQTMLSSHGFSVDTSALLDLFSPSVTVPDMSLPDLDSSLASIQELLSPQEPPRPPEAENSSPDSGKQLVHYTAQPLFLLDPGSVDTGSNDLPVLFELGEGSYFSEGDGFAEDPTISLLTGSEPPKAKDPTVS
Bile acid receptor (Homo sapiens), sequence (Q96RI1 whole entry, looked up): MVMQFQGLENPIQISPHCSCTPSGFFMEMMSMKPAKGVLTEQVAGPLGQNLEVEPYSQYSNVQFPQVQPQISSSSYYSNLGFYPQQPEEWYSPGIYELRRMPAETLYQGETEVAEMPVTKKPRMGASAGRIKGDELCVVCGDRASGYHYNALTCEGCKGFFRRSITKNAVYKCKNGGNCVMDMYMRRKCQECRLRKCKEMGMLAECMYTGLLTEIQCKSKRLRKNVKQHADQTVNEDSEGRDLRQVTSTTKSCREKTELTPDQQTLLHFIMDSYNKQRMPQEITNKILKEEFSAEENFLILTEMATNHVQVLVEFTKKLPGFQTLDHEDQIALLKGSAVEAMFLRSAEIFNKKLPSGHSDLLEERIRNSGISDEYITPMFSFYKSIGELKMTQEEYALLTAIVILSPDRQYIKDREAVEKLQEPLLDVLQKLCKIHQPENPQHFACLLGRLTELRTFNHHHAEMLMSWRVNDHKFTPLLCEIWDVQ
Paired box protein Pax-6 (Homo sapiens), sequence (P26367 whole entry, looked up): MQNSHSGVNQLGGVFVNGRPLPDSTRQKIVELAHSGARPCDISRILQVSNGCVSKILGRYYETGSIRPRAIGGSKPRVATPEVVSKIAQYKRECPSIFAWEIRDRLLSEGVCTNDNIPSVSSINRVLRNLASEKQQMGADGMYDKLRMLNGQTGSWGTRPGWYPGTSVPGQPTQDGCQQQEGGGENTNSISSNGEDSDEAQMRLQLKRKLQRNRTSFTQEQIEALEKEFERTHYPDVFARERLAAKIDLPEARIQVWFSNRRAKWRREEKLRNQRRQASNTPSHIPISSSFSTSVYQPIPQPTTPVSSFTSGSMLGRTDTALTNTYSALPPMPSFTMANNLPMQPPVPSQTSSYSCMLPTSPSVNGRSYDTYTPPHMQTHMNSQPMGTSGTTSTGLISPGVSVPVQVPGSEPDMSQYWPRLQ

For the compound `O=C1OC2(c3ccccc31)c1ccc(O)c(Br)c1Oc1c2ccc(O)c1Br`, the compound was called inactive in assay [1], in assay [2], in assay [3], in assay [4], in [5] and in assay [6]. In addition, the result in [7], in assay [8], in assay [9], in [11], in assay [13] and in assay [14] was inactive. In addition, the compound was called inactive in assay [15], in [16], in [17] and in [18]. The AC50 in assay [10] is 35.3 µM (active); in [12] it was 15.9 µM (active).
Consider `CC1(C)C2=CCCC(C)(C)[C@]23CC[C@H]1C3`, for which the compound was classed as inactive in [1], in [2], in assay [3], in [4], in assay [5] and in [6]. The compound was called inactive in assay [7], in assay [8], in [10], in assay [11], in [13] and in [14]. The compound was classed as inactive in assay [16], in assay [17] and in assay [18]. Also, the concentration at half-maximal activity (AC50) in [9] is 100 µM (active); in assay [12], 1.49 µM (active); in [15], 53.2 µM (active).
On to `COc1ccc(OC)c(N=Nc2c(O)ccc3ccccc23)c1`, for which the result in assay [1], in assay [2], in [3], in [4], in assay [5] and in assay [6] was inactive. In addition, the compound was classed as inactive in assay [7], in [8], in assay [9], in assay [10], in assay [11] and in assay [13]. In addition, the result in assay [19], in [14], in assay [20], in assay [15], in assay [16] and in assay [17] was inactive. For the same compound, the call in assay [18] was inactive. Also, in assay [12], the AC50 is 3.46 µM (active).
Take `ClC(c1ccccc1)(c1ccccc1)c1ccccc1`: the result in assay [1], in assay [2], in assay [3], in assay [4], in assay [5] and in [6] was inactive. Further, the outcome in [7], in assay [8], in assay [9], in assay [10], in assay [11] and in assay [13] was inactive. Also, the compound was classed as inactive in assay [15], in [16] and in [18]. The AC50 in assay [12] was 2.59 µM (active).
